Test results taken from the supplement of paper PMC6555819.

These sequences were tested on RXRa DBDmut IVT, anti-RXR (DBD mutation: RXRa K156A/R161A, NR concentration 90 nM) (assay: PBM binding z-score (relative to random genomic background probes); higher = stronger binding; sequences stand for … in GC…GCGATTGACAGCGTAGAATGAAGG).
How it was run: (§1)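 Ligand-free nuclear receptor dimers were bound for 1 h to custom Agilent 4×180K protein-binding microarrays. Detection used antibodies against each partner (one per run). Binding z-scores rest on regression-normalized fluorescence, with random background probes as the reference.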

Point of comparison: TCATATAAGTAAACAGGTGAAAGTCCGTAAGTTA, PBM binding z-score 2.12. Against it:
- CCGACTGGGGCATAAGGCTACCATAAGCCAGCCC — lower, -0.797
- TCTCGTAGATCAGCAGGTTAAGAAAGCTGGCCAA — lower, 0.451
- CGTCCAAGGTCAGAGGGGTCAGTGAATGCCGAGT — higher, 3.32
- CCGACTGGGGCAGTAAGGTTACCATACCATCCGG — lower, -1.01
- TGAATGAGGTTATAAGATCACGGAACGTTGCAAA — lower, 0.931
- ACAGACAGGTGAGTGAAGGTAACTCCGCTGGACG — lower, -0.475
- GATACAGGGTCAAGGCCAGAGTTCGCGTATTGAT — higher, 2.9
- TCTATTAGTTGATTAGGGCAAACGAAACAGCGGA — lower, 0.888
- TCCAGTTGGTCAAAGGTCACACACTCGAAATGCG — higher, 2.25
- TCTGCTAGGTAAGTTGGTCAGCTAACGAGCTGCC — lower, 0.107
- TAGCCTAGGTCTTTCAGGGGCCAGTATAGAAAGC — lower, -0.58
- GTCCCAAGGTGAATAGGTCGTTGATGAGTAGGCG — lower, -0.179
- TCTTGTAGATCAGCAGGTTAAGAAGGCTGGCCAA — lower, 0.672
- TCATATAGGTAAACAGGTGTAAGTCCGTAAGTTA — lower, 1.57
- AGAATGAGGTTGTTAAGATCAGGGAATTGCGGTC — lower, 1.17
- AATACAGGCTCACTAGGCCAGAGTAGGTACGAAT — lower, -0.214
- GCGTACGGGTCAAAGGTTATAGCATGAATAGAAT — lower, 1.83

What follows are sequences tested on RXRa homodimer (NR concentration 180 nM) in the same assay as above.
How it was run: as §1

Point of comparison: TCATATAGGTAAACAGGTGTAAGTCCGTAAGTTA, PBM binding z-score 0.982. Against it:
- AGTCAAAGTTCATCCAGGTAACGTAAGATATGCT — higher, 4.49
- CCGACTGGGGCTGAAAGGTTACCATACCATCCGG — higher, 1.75
- GCGACTGGGGCATCAGCACGTTACCATAACTTAA — lower, 0.0852
- ATATGTAGGTTATCGGGTCATTCCGTTTGCGCAT — higher, 3.38
- CGTCAAAGTTCAGCTAAGGTAACGTAAAGCACGC — higher, 3.15
- CCTACTGGGCCATCAGGTCATTGAAATCAACGTT — higher, 1.18
- CCTCGGAGGACAACAGGAGGTCAGAGCAGCCAGA — higher, 2.05
- CCGACTGCGGCAAAGGTTACCATACTCAGTACGA — higher, 2.46
- TGATATAGGTAATACAGGTGAAAGTCGGCATCTA — higher, 1.12
- CGTCCAAGGTGAGCAGGTCAGTGAAAGCGACGTG — higher, 1.09
- CCTACTGGGCCAAAAAAGTCATTGATGCCGATAA — lower, -0.184
- GCAGACAGGTGAAAGGCAGGTAACTCAGGGTGGC — lower, 0.602
- CCAGACAGGTGAGAAGGTAGCTCAGCCTCGATTA — lower, -0.128
- CGTCCAAGGTCAGAGAGGTCAGTTAATGCCGAGT — higher, 5.63
- ATCGAAAGGTCGAGGTGAGTACAGAGAAAGGGAA — higher, 3.89
- GCATATAGGTAATACAAGGAGAAAGTCCGATTGT — lower, -0.0159
- TCGTGTAGATCAAAGGTTAAGAAAGCCGAAGCCT — higher, 3.14
- CTCGAAAGGTTGGTTGAGGTGAGTATACGGATAA — lower, 0.502
- CAAACTAGGTCAAGGTCGAAGTCGGTTTGTGCCA — higher, 3.49
- ATATGTAGGTTGGCTGGGGTCATTCAGACTAGGC — higher, 5.15
- TCTTGTAGATCATCAGGTTAAGAAAGCTGGCCAA — lower, 0.451
- CGTCCAAGGTCAAAGGTTAGTGAAGAGATGACGG — higher, 8.4
- CCGACTGGGGCATAAGGCTACCATAAGCCAGCCC — lower, -0.16
- TCTCGTAGATCAGCAGGTTAAGAAAGCTGGCCAA — lower, 0.405
- CGTCCAAGGTCAGAGGGGTCAGTGAATGCCGAGT — higher, 6.41
- CCGACTGGGGCAGTAAGGTTACCATACCATCCGG — lower, 0.78
- TGAATGAGGTTATAAGATCACGGAACGTTGCAAA — higher, 2.7
- ACAGACAGGTGAGTGAAGGTAACTCCGCTGGACG — lower, 0.41
- GATACAGGGTCAAGGCCAGAGTTCGCGTATTGAT — higher, 6.18
- TCTATTAGTTGATTAGGGCAAACGAAACAGCGGA — lower, 0.631
- TCCAGTTGGTCAAAGGTCACACACTCGAAATGCG — higher, 7.96
- TCTGCTAGGTAAGTTGGTCAGCTAACGAGCTGCC — lower, -0.613
- TCATATAAGTAAACAGGTGAAAGTCCGTAAGTTA — lower, 0.907
- TAGCCTAGGTCTTTCAGGGGCCAGTATAGAAAGC — lower, -0.286
- GTCCCAAGGTGAATAGGTCGTTGATGAGTAGGCG — higher, 1.67
- TCTTGTAGATCAGCAGGTTAAGAAGGCTGGCCAA — lower, 0.428
- AGAATGAGGTTGTTAAGATCAGGGAATTGCGGTC — lower, 0.15
- AATACAGGCTCACTAGGCCAGAGTAGGTACGAAT — lower, -0.169
- GCGTACGGGTCAAAGGTTATAGCATGAATAGAAT — higher, 9.61

What follows are sequences tested on THRa:RXRa (NR concentration 90 nM, RXRa partner concentration 90 nM) in the same assay as above.
How it was run: as §1

Point of comparison: TGAATGAGGTTATAAGATCACGGAACGTTGCAAA, PBM binding z-score 2.08. Against it:
- AGTCAAAGTTCATCCAGGTAACGTAAGATATGCT — higher, 3.57
- CCGACTGGGGCTGAAAGGTTACCATACCATCCGG — lower, 0.974
- GCGACTGGGGCATCAGCACGTTACCATAACTTAA — lower, -0.219
- ATATGTAGGTTATCGGGTCATTCCGTTTGCGCAT — higher, 3.36
- CGTCAAAGTTCAGCTAAGGTAACGTAAAGCACGC — higher, 5.46
- CCTACTGGGCCATCAGGTCATTGAAATCAACGTT — higher, 3.07
- CCTCGGAGGACAACAGGAGGTCAGAGCAGCCAGA — higher, 2.86
- CCGACTGCGGCAAAGGTTACCATACTCAGTACGA — lower, 1.33
- TGATATAGGTAATACAGGTGAAAGTCGGCATCTA — lower, 0.952
- CGTCCAAGGTGAGCAGGTCAGTGAAAGCGACGTG — lower, 2
- CCTACTGGGCCAAAAAAGTCATTGATGCCGATAA — lower, -0.184
- GCAGACAGGTGAAAGGCAGGTAACTCAGGGTGGC — lower, 1.23
- CCAGACAGGTGAGAAGGTAGCTCAGCCTCGATTA — lower, -0.29
- CGTCCAAGGTCAGAGAGGTCAGTTAATGCCGAGT — higher, 4.39
- ATCGAAAGGTCGAGGTGAGTACAGAGAAAGGGAA — higher, 3.1
- GCATATAGGTAATACAAGGAGAAAGTCCGATTGT — lower, 1.9
- TCGTGTAGATCAAAGGTTAAGAAAGCCGAAGCCT — lower, 1.33
- CTCGAAAGGTTGGTTGAGGTGAGTATACGGATAA — higher, 4.42
- CAAACTAGGTCAAGGTCGAAGTCGGTTTGTGCCA — higher, 3.55
- ATATGTAGGTTGGCTGGGGTCATTCAGACTAGGC — higher, 4.72
- TCTTGTAGATCATCAGGTTAAGAAAGCTGGCCAA — lower, 0.929
- CGTCCAAGGTCAAAGGTTAGTGAAGAGATGACGG — higher, 4.33
- CCGACTGGGGCATAAGGCTACCATAAGCCAGCCC — lower, -0.225
- TCTCGTAGATCAGCAGGTTAAGAAAGCTGGCCAA — lower, 0.0434
- CGTCCAAGGTCAGAGGGGTCAGTGAATGCCGAGT — higher, 4.28
- CCGACTGGGGCAGTAAGGTTACCATACCATCCGG — lower, 1.87
- ACAGACAGGTGAGTGAAGGTAACTCCGCTGGACG — lower, 1.29
- GATACAGGGTCAAGGCCAGAGTTCGCGTATTGAT — higher, 3.64
- TCTATTAGTTGATTAGGGCAAACGAAACAGCGGA — lower, 0.515
- TCCAGTTGGTCAAAGGTCACACACTCGAAATGCG — higher, 4.08
- TCTGCTAGGTAAGTTGGTCAGCTAACGAGCTGCC — lower, -0.549
- TCATATAAGTAAACAGGTGAAAGTCCGTAAGTTA — lower, 0.674
- TAGCCTAGGTCTTTCAGGGGCCAGTATAGAAAGC — lower, 0.663
- GTCCCAAGGTGAATAGGTCGTTGATGAGTAGGCG — lower, 2.06
- TCTTGTAGATCAGCAGGTTAAGAAGGCTGGCCAA — lower, 0.192
- TCATATAGGTAAACAGGTGTAAGTCCGTAAGTTA — lower, 0.356
- AGAATGAGGTTGTTAAGATCAGGGAATTGCGGTC — lower, 0.608
- AATACAGGCTCACTAGGCCAGAGTAGGTACGAAT — lower, -0.688
- GCGTACGGGTCAAAGGTTATAGCATGAATAGAAT — higher, 3.78
